# MARV entry inh – Marburg virus entry inhibition. 1.8% of 300,000 active. Marburg virus pseudotyped entry inhibition, cell reporter. Potency, µM (series often up to 37.8 µM), hits mostly inhibitors; calls by dose curve; tested in HEK293 cells
# HCMV inh – inhibitors of human cytomegalovirus; HFF cells, HCMV-luciferase reporter, 72 h; hits give low values; activity change, negative = inhibition, % at 57.5 µM; 4.5% of 410,000 active; in the data active = activity change below about -60%; inconclusive = no clear call, values can overlap the other calls; inactive = above about -39%
#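 Human foreskin fibroblasts infected with luciferase-reporter HCMV at MOI 1 PFU/cell, compounds at two doses. Luciferase measured 72 h post infection; normalized to buffer-only basal and Salinomycin (10uM) controls.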
# Pf growth 96h – P. falciparum growth inhibition at 96 hours | P. falciparum luciferase reporter growth, 96 h | Potency, µM (highest dose often 28.7 µM), usual class: inhibitors | 6.9% of 320,000 active
#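 Erythrocytes infected with luciferase-expressing P. falciparum were dispensed at 2% hematocrit and 0.05% parasitemia (final), then incubated with compounds 96 hours at 37 C in 5% CO2. Luminescence after detection reagent addition reported growth.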
# Lassa entry inh – Lassa virus entry inhibition; AID 540256; Potency, µM (titrated, usually from 37.9 µM), actives largely listed as inhibitors; Lassa virus pseudotype entry inhibition, cell reporter; 1.2% of 300,000 active; calls by dose curve; tested in HEK293 cells; note: nearly all actives have a fitted effect of over 50% in size
# HCV inh – blocks hepatitis C virus | Huh7.5.1 HCVcc-Cre infection, luciferase reporter, 44 h | Potency, µM (doses to about 41.8 µM), most hits filed as inhibitors | 3.4% of 340,000 active | AID 651820
#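 1,000 cells/well; 4 h culture; + compound; + HCVcc-Cre (~0.5 moi); 44 h; luciferase substrate, RT 15 min; read 15 sec.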
# Pf growth 48h – P. falciparum growth inhibition at 48 hours (one generation) | P. falciparum luciferase growth in erythrocytes, 48 h | Potency, µM (series often up to 28.7 µM), most hits filed as inhibitors | 5.9% of 310,000 active | AID 504832
#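 Read-out is firefly luciferase luminescence from an integrated reporter in P. falciparum, so falling signal marks reduced parasite growth. Infected erythrocytes were at 2% hematocrit and 0.1% parasitemia (final) in Albumax-supplemented RPMI 1640.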
# Numbers stand for hits; . = inactive; ? = inconclusive; / = no result shown; ! = not confirmed by another sample; [ ] = dose if it differs, or a comment. Rows were chosen to be rich in hits. Some 14% of all compounds tested hit in one or more screens of this group. Unless noted, calls come from the whole dose curve; as a rule, active = well fitted inhibition curve with a large enough effect; inconclusive = small, poorly fitted or top-dose-only effect, or another doubt; inactive = no such curve, though single readings can be large or run the other way.
SMILES,MARV entry inh,HCMV inh,Pf growth 96h,Lassa entry inh,HCV inh,Pf growth 48h
CC(C)c1ccc([C@@H]2O[C@H](C)CC3=C2C(=O)OC(C)(C)O3)cc1,/,.,/,/,/,/
COc1ccc(Nc2cc3[nH]c(-c4ccc(C(=O)N(C)C)cc4)cc3cn2)c(OC)c1,/,.,/,/,/,/
O=C(NCCCn1ccnc1)c1cc(C2CC2)on1,/,.,10.4µM,/,.,.
Cc1ccn2c(Nc3ccccc3)c(-c3c[nH]c4ccccc34)nc2c1,.,.,/,.,/,/
CCc1cccc(NC(=O)C2CCCN(c3ncnc4onc(-c5ccc(F)cc5)c34)C2)c1 (stereo not drawn),/,.,/,.,/,/
Cc1ccc2c(c1)c(C)cc[n+]2Cc1ccccc1,10µM,-96,0.19µM,?,?,0.37µM
COC(=O)c1ccc2c(c1)c(C#Cc1ccccc1)c(-c1ccccc1)n2C,/,.,/,/,?,/
COc1cc(C2C3C(=O)N(Cc4ccccc4)C(=O)C3ON2c2ccccc2)cc(OC)c1OC (stereo not drawn),.,.,?,.,.,?
CCc1ccccc1NC(=O)CN1CCN(C(=O)CNC(=O)Cc2cccc3ccccc23)CC1,/,.,?,/,11µM,?
O=C1CN(C(=O)COC(=O)C2CCN(S(=O)(=O)c3ccccc3C(F)(F)F)CC2)c2ccccc2N1,.,.,/,.,.,3.7µM
Cc1ccc(NC(=O)Cn2nc(C(F)(F)F)c3c2CCCC3)cc1C,?,.,/,?,/,/
COc1cc(C(=O)Oc2cc(C)cc(C)c2)cc(OC)c1OC,.,.,.,.,.,14.7µM
CC(C)(C)c1ccccc1O,/,.,.,/,.,.
CCOC(=O)c1cccc(NC(=O)CCc2nc(-c3ccccc3F)no2)c1,.,.,.,.,?,.
CC(=O)C1=C(C)N(Cc2ccccc2)C(=O)NC1c1ccco1 (stereo not drawn),.,/,/,?,/,/
CS(=O)(=O)c1ccc(Nc2cc3c(cn2)cc(-c2ccccc2)n3Cc2ccccc2)cc1,/,.,/,/,/,/
O=C(NCC1CCN(Cc2ccc(F)cc2)CC1)C1CCCN(c2ncnc3c2nc2n3CCCCC2)C1 (stereo not drawn),/,-61,9.3µM,/,?,?
CCc1nc2c(OCc3ccccc3C)cccn2c1N(C)C(=O)c1ccc(C)cc1,/,.,/,/,/,/
Cc1ccc(C)c(N2CCN(Cc3csc(C)c3)CC2)c1,/,.,/,.,/,/
C=CCC(CC=C)(CNC(=O)C(=O)Nc1ccc(Br)cc1)c1ccc(OC)c(OC)c1,.,.,/,.,/,/
CCCCn1nc(C(=O)N(C)C2CCCCC2)c2ccccc2c1=O,/,-106,?,/,.,?
COc1ccc2cc(CO)c3cc(OC)c(OC)cc3c2c1,/,.,/,/,13µM,/
N=c1n(CCN2CCCC2)c2ccccc2n1CC(O)c1ccc(Cl)c(Cl)c1 (stereo not drawn),/,-98.6,.,/,11.2µM,?
COc1ccc(NC(=O)c2c(NCc3cccs3)sc3c2CCCCC3)c(OC)c1,/,.,/,.,/,/
COc1ccc(C(=O)N2CCCCC2CCN2CCCCC2)cc1 (stereo not drawn),.,.,/,.,/,/
SMILES,MARV entry inh,HCMV inh,Pf growth 96h,Lassa entry inh,HCV inh,Pf growth 48h
CC(C)C(=O)NC(c1ccccc1)c1cc([N+](=O)[O-])c2cccnc2c1O (stereo not drawn),?,.,0.37µM,?,?,.
CCOC(=O)c1sc(NC(=O)CSc2nc3c(c(=O)n2-c2ccc(F)cc2)SCC3)c(C(=O)OCC)c1C,.,/,2.9µM,.,.[8.37 µM],2.6µM
COCC1OC(OC(C)C(O)c2cnc3nc(N)[nH]c(=O)c3n2)C(O)C(OC)C1O (stereo not drawn),/,.,/,/,/,/
CCOc1ccccc1NC(=O)c1ccc2ccccc2c1,.,.,12µM,.,10µM,.
FC(F)(F)c1cccc(Sc2cc(C(F)(F)F)nc(-c3ccccn3)n2)c1,?,.,?,.,.,.
CCOC(=O)c1cccc(NC(=O)CCc2nc(-c3ccc(C)cc3)no2)c1,?,.,1µM,?,?,12µM
C(=NOCc1ccccc1)c1ccccn1,/,.,/,/,/,/
Cc1noc(C)c1S(=O)(=O)N1CCN(c2ccccc2Cl)CC1,.,.,15µM,.,.,?
O=C(Nc1ccccc1OCc1cc(=O)n2ccccc2n1)c1cccc(Br)c1,/,.,/,.,/,/
C[C@H]1CCCC(=O)CCCCCc2cc(O)cc(O)c2C(=O)O1,.,?,9.3µM,?,?,4.1µM
COc1ccc(C(=O)n2nc(C)c(Br)c2C)cc1,.,.,0.47µM,.,.,?
CN(C)/C=N/C(=S)Nc1ccc(Cl)cc1Cl,.,.,.,?,14µM,.
CCC(=O)N(CC)c1nc(-c2cc(OC)ccc2OC)cs1,.,?,.,.,?,12µM
N#Cc1cccc(NC(=O)CSc2ccc3c4c(cccc24)C(=O)c2ccccc2-3)c1,?,?,.,?,8.9µM,/
CCOc1ccccc1NC(=O)c1ccc([N+](=O)[O-])cc1,/,/,.,/,/,.
Cc1ccccc1C(=O)NNC(=O)C1CC(=O)N(Cc2ccccc2)C1 (stereo not drawn),.,.,.,.,.,.
COc1ccc(C)cc1NC(=O)CN1CCN(S(=O)(=O)c2ccc3ccccc3c2)CC1,.,?,11.7µM,.,?,?
CCNC(=O)c1cnc2sc(N3CCC(C)CC3)nn2c1=O,/,.,/,.,/,/
C#CC[N+](C)(C)CC#Cc1ccc(Cl)cc1,.,-93.9,?,.,.,1.65µM
CCN(C(=O)CCNC(=O)Cn1cnc2ccccc2c1=O)c1cc(OC)ccc1OC,/,.,/,.,/,/
COc1ccc(O)c(C(=O)c2cc(C(=O)NCCc3ccccc3)c(=O)n(CCc3ccccc3)c2)c1,?,.,?,?,?,?
COC(=O)c1c(NC(=O)c2cc(=O)c3cc(C)cc(C)c3o2)sc2c1CCC2,.,.,/,.,/,/
O=C(CN1c2ccccc2S(=O)(=O)c2ccccc21)Nc1ccccc1F,.,-63,?,.,.,.
COCCn1c(C)cc(C(=O)COC(=O)c2n[nH]c3ccccc23)c1C,?,.,.,?,?,.
COc1ccc(-c2cccc(NC(=O)c3ccc4c(c3)OCO4)c2)nn1,?,.,?,.,16µM,.
O=C(Cn1cc2c(n1)CCCC2)Nc1cc(C(F)(F)F)ccc1Cl,.,.,/,.,/,/
O=C(OCc1cc(=O)n2ccsc2n1)C1(c2ccccc2)CC1,/,-98,/,/,/,/
COc1ccc(-c2noc(N3CCC(C(=O)N(C)c4ccccc4)CC3)n2)cc1,/,.,.,/,11µM,?
Cc1ccc2nc(C)c3c(c2c1)N(c1ccc(F)cc1)CC3,?,?,13.1µM,.,?,?
CCOc1ccc(C(=O)/C=C/c2cc(OC)c(OC)c(OC)c2)cc1,?,-88.3,.,?,.,?
